Screens from PubChem.
This is a sample that favours compounds with a hit; in the whole collection about 8.9% have one here.
ALOX12 inhib: 12-hLO (ALOX12) enzyme inhibition; purified 12-hLO, xylenol orange hydroperoxide absorbance; P18054; hit rate 0.12% among 150,000; Potency, µM (doses to about 57.1 µM), inactives show at the highest dose activity change, negative = inhibition, most hits filed as inhibitors; also: potency is read from the fitted curve at half-maximal effect; nearly all actives have a fitted effect of over 55% in size
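Purified human 12hLO (150 nM), preincubated 15 min with compound, then 40 uM arachidonic acid for 30 min, room temperature, Hepes pH 7.0 with 0.01% Triton X-100. Hydroperoxide detected by ferrous iron/xylenol orange; 573/405 nm absorbance ratio gives reaction progress.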
NPSR antag: blocks cAMP signaling of the human neuropeptide S receptor; CHO-NPSR cells, cAMP TR-FRET, antagonist mode; Potency, µM (highest dose often 38.3 µM), for inactives: top-dose activity change, negative = inhibition, most hits filed as inhibitors; hit rate 1% among 220,000; also: potency is read from the fitted curve at half-maximal effect; nearly all actives have a fitted effect of over 50% in size
ALDH1A1 block: blocks purified human ALDH1A1 activity; P00352; hit rate 7.3% among 220,000; Potency, µM (doses to about 75.3 µM), inactives show top-dose activity, negative = inhibition, hits mostly inhibitors; Purified ALDH1A1, NADH fluorescence, propionaldehyde substrate; active = well fitted inhibition curve with a large enough effect, not every such curve was filed as active; inconclusive = small, poorly fitted or top-dose-only effect, or another doubt; inactive = no such curve, though single readings can be large or run the other way;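 also: potency is read from the fitted curve at half-maximal effect; plate controls were no enzyme wells and a reference inhibitor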
HPGD block: blocks human HPGD enzyme activity. hit rate 4.3% among 150,000. purified HPGD, NADH fluorescence kinetic, PGE2 substrate. AID 894. Potency, µM, for inactives: at the highest dose activity change, negative = inhibition, hits mostly inhibitors. P15428; active = well fitted inhibition curve with a large enough effect, not every such curve was filed as active; inconclusive = small, poorly fitted or top-dose-only effect, or another doubt; inactive = no such curve, though single readings can be large or run the other way; also: potency is read from the fitted curve at half-maximal effect
Target sequence (P15428 whole entry, looked up): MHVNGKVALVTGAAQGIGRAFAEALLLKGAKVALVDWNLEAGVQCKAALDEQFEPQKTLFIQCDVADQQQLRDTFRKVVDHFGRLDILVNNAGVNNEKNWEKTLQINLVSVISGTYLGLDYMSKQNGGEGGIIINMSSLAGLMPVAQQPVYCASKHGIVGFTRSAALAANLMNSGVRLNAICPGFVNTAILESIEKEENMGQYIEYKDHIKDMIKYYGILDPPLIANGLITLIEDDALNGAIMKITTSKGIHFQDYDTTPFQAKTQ
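20 nM HPGD preincubated 15 min at room temperature with compound in 50 mM Tris-HCl pH 8, 0.01% Tween 20. Started with 1 mM NAD+ and 30 uM prostaglandin E2; NADH fluorescence (360/450 nm) read 5 times over 30-s intervals, last minus first.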
IMPase inh: IMPase inhibition in cells. P97697. CHO-M1 cells, IP1 accumulation, HTRF TR-FRET ratio. inhibition (IP1 accumulation), % at 46.1 µM. 120,000 tested, under 10 active. AID 901; active = well fitted curve in the direction sought with a large enough effect in the signal ratio, not every such curve was filed as active; inconclusive = small, poorly fitted or top-dose-only effect, or a change in a side signal; inactive = no such curve, though single readings can be large or run the other way; the % refers to the signal ratio;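 also: cells stimulated with carbachol in lithium chloride buffer; plate controls were DMSO basal wells for no effect and reference inhibitor wells for full effect; higher means more IMPase inhibition seen as more IP1 and lower FRET ratio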
Target sequence (P97697 whole entry, looked up): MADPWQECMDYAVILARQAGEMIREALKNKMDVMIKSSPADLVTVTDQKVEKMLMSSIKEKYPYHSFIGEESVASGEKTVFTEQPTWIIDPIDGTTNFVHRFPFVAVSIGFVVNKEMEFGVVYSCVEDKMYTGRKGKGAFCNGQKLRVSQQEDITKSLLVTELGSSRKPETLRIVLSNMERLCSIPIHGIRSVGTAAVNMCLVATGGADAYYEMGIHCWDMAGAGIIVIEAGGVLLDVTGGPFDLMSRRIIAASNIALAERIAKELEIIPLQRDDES
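CHO-M1 cells (CHO stably expressing M1 receptor), compound up to 46 uM final, stimulated with carbachol (50 uM as added) in buffer with 50mM LiCl, pH 7.4, 30 min at 37C. Cytosolic IP1 read by TR-FRET; AC50 from Hill fits.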
IMPase Li cell: IMPase inhibition in cells with lithium potentiation; CHO-M1 cells, IP1 TR-FRET (IP-One), carbachol + lithium; Potency, µM (top dose mostly 59.4 µM), without a hit: at the top dose activity, negative = IMPase inhibition, usual class: inhibitors; hit rate 0.35% among 210,000;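 also: IP1 builds up when IMPase is blocked and the TR-FRET signal falls; potency is read from the fitted curve at half-maximal effect; plate controls were basal vehicle for no effect and high inhibitor control for full effect; nearly all actives have a fitted effect of over 50% in size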
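Test compounds were applied to CHO-M1 cells previously cultured for 16–30 h at 2000 per well. A small lithium amount accompanied them; after 30 min at 37C, IP1 was quantified by TR-FRET.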
The depositor's hits bear a star; ? = inconclusive; · = no result shown; ! = not confirmed by another sample; [ ] = dose if it differs, or a comment. Unless noted, calls follow the shape of the dose curve; as a rule, active = well fitted curve in the direction sought with a large enough effect; inconclusive = small, poorly fitted or top-dose-only effect, or another doubt; inactive = no such curve, though single readings can be large; an effect the other way counts as inactive or inconclusive. Unless noted, % is scaled to controls: 0 for no effect and ±100 for the full control effect.

SMILES | ALOX12 inhib | NPSR antag | ALDH1A1 block | HPGD block | IMPase inh | IMPase Li cell
O=C(O)c1ccc2c(c1)C(=O)/C(=C\c1ccco1)C2=O | · | -25% | ? | · | · | 13%
COc1ccc(C2CC(=O)C(C3NCCc4ccccc43)=C(O)C2n2cncn2)cc1 (stereo unspecified) | · | 7% | ? | · | · | -6%
O=C(CSc1ccc2ccccc2n1)c1ccc2c(c1)OCO2 | -5% | -26%[46.1 µM] | ? | 8.9µM* | 16 | 35%[38.3 µM]
CCOC(=O)c1ccc(C(=O)OCC)nc1 | 2% | 2%[46.1 µM] | -2% | -6% | -1 | -6%
O=C(Cn1cc(/C=C\[N+](=O)[O-])c2ccccc21)Nc1ccccc1 | · | 13µM* | · | · | · | ·
Cn1cccc1/C=C1\Cc2ccccc2C1=O | · | -13% | 11µM* | · | · | -10%
CNc1ccc(Br)cc(C(=O)/C=C/c2ccc(Cl)cc2Cl)c1=O | · | ? | ? | · | · | 15%
Cc1ccccc1C(=O)NC(=S)N(C)CCc1ccccn1 | · | 5% | 0% | · | · | 1%
O=[N+]([O-])c1cccc(CSc2ncnc3ccccc23)c1 | · | -31% | 22µM* | · | · | 29%
CC[C@H](C)[C@@H](NC(=O)O[C@H]1C(=O)c2ccc(OC)cc2O[C@@H]1c1ccc2c(c1)OCO2)C(=O)OC | · | · | 2% | 0% | · | 10%
CN(C)c1cccc(C(=O)n2cc(C(=O)c3cc(F)ccc3O)cn2)c1 | -11% | -10%[46.1 µM] | 4.5µM* | -17% | -2 | 5%[38.3 µM]
COc1ncnc2c1NC1=C(S2)C(=NCCC(=O)O)CC(C)(C)C1 | -28% | -21%[46.1 µM] | 5µM* | · | 4 | ·
CC(=O)N1CC[n+]2c(-c3ccc(Cl)cc3)csc21 | ? | 8% | ? | 18µM* | · | 7%
CC(O)CCC(=O)NNC(=S)Nc1ccccc1 (stereo unspecified) | · | -15% | -5% | · | · | 0%
Cc1nn(Cc2ccc(Cl)c(Cl)c2)c(C)c1NC(=O)c1cc(CC(C)C)on1 | -11% | ? | ? | -13% | 17 | 33%[38.3 µM]
Cc1cc(NC(=O)c2ccc(Br)c(S(=O)(=O)N3CCCC3)c2)no1 | 4% | 9%[46.1 µM] | -6% | -3% | 12[1.84 µM] | 23%[38.3 µM]
Cc1ccc(Nc2cc(C)nn2-c2nc(C)cc(=O)[nH]2)cc1 | -6% | ? | ? | -16% | 19 | 15%[38.3 µM]
CCCSC1=N/C(=C\c2ccc([N+](=O)[O-])o2)C(=O)S1 | · | -10% | 14µM* | · | · | 10%
O=C(NCc1ccco1)c1csc(Nc2ccccc2Cl)n1 | -3% | -7%[46.1 µM] | ? | 16µM* | -5 | 8%
Cc1cc(O)c(C=O)c2c1C(=O)Oc1c(C)c(O)c3c(c1O2)C(O)OC3=O (stereo unspecified) | ? | · | ? | 10µM* | · | 5%
CC1(C)Cc2nc3oc4c(=O)n(CC(=O)Nc5ccc(Cl)cc5)cnc4c3cc2CO1 | · | 2% | · | · | · | ·
Cc1ccccc1OCC(O)Cn1c(NCc2ccccc2)nc2c1c(=O)[nH]c(=O)n2C (stereo unspecified) | -9% | -9%[46.1 µM] | 2% | -1% | 8 | -14%[38.3 µM]
Nc1c(Cl)cc(Cl)cc1C(=O)OCC(=O)N1CCCC1 | -2% | -4%[46.1 µM] | ? | ? | -1 | ?
Brc1ccccc1-c1cnco1 | · | -6% | 11% | · | · | -7%
N#CC1=C(SCC(=O)NCc2ccccc2)NC(=O)CC1c1ccco1 (stereo unspecified) | 3% | -14%[46.1 µM] | 8.9µM* | -10% | 2[1.84 µM] | 37%[38.3 µM]
SMILES | ALOX12 inhib | NPSR antag | ALDH1A1 block | HPGD block | IMPase inh | IMPase Li cell
COc1cccc(OCCCOc2ccc([N+](=O)[O-])cc2Cl)c1 | -7% | -1%[46.1 µM] | -6% | 18µM* | -8 | 17%[38.3 µM]
O=C(/C=C/c1ccco1)N1CCN(S(=O)(=O)c2cccs2)CC1 | · | 18% | 7.1µM* | · | · | ·
COc1ccccc1C1C(C(=O)c2cc3ccccc3o2)=C(O)C(=O)N1CCN(C)C (stereo unspecified) | 10% | 17%[46.1 µM] | 20µM* | -13% | -27 | 8.9µM*
COc1ccc(C)cc1NC(=O)C(OC(=O)c1ccc(Cl)c(S(=O)(=O)N(C)c2ccccc2)c1)c1ccccc1 (stereo unspecified) | 7% | -3% | -1% | -14% | 6 | -3%
Cc1nn(C)c(Oc2ccccc2)c1CCNC(=O)CCl | · | -1% | 22µM* | · | · | -5%
CCOC(=O)/C(C#N)=C/C=C1/C=CC=CN1C | · | 37% | ? | · | · | ·
O=C(CN1CCCCC1)Nc1ccc(S(=O)(=O)N2CCCCCC2)cc1 | 5% | -1%[46.1 µM] | 1% | -1% | 6 | 14%[38.3 µM]
CCCCC(CC)C(=O)Oc1ccc(O)c(C(C)(C)C)c1 (stereo unspecified) | · | ? | -1% | · | · | 3%
N#CC1=C2N=C(N)c3ccccc3N2C2=C(C(=O)CCC2)C1c1ccc(F)cc1 (stereo unspecified) | · | -11% | · | · | · | ·
CN1C(=O)NC(c2ccc(O)cc2)C(C(=O)c2cccs2)C1(O)C(F)(F)F (stereo unspecified) | -19% | -10%[46.1 µM] | 7.9µM* | -5% | 10 | 5%[38.3 µM]
O=C(N/N=C/C1CC=CCC1)c1ccc(O)cc1O (stereo unspecified) | 0% | 14% | ? | -9% | · | -4%
Cc1ccc(C(=O)/C=C\C(=O)c2ccc(C)cc2)cc1 | 0% | ? | 7.1µM* | 2.2µM* | · | 12%
COc1ccccc1C1CC(c2c(-c3ccccc3)c3cc(Cl)ccc3[nH]c2=O)=NN1S(C)(=O)=O (stereo unspecified) | -8% | ? | ? | ? | 5 | -7%[38.3 µM]
CC(C(=O)N1CCCCC1)N(C)CC(=O)Nc1ccc(Cl)cc1 (stereo unspecified) | · | -9% | ? | · | · | -4%
Cc1ccc(C)c(S(=O)(=O)N2C(=S)NC(=O)C2C(C)C)c1 (stereo unspecified) | 3% | -6%[46.1 µM] | ? | -19% | 0 | 15%[38.3 µM]
O=C(O)c1ccc(NC(=S)NC2CCCCC2)cc1 | -1% | 4% | -8% | -12% | · | -10%
COc1ccc(C(=O)C(OC(=O)CNC(=O)c2ccco2)c2ccccc2)cc1 (stereo unspecified) | -4% | -15%[46.1 µM] | 20µM* | -9% | 1 | -13%[38.3 µM]
COc1ccccc1NC(=O)NC1(C(=O)N2CCCCCC2)CCCCC1 | -2% | -15%[46.1 µM] | 7.1µM* | -4% | 7 | 13%
CSc1ncc(-c2ccccc2)cn1 | · | 22% | -1% | · | · | -2%
CCOC(=O)c1c(NC(=O)c2ccncc2)sc(C)c1C | · | -2% | 13µM* | · | · | 20%
CCOc1ccc(N2CSC3=C(C#N)C(c4ccco4)CC(=O)N3C2)cc1 (stereo unspecified) | ? | ? | 4.5µM* | 10µM* | 1 | ?
CC(C)(C)n1nc2c(c1NC(=O)c1ccc(S(=O)(=O)N3CCCCC3)cc1)CS(=O)C2 (stereo unspecified) | -2% | 0%[46.1 µM] | 25µM* | -1% | -1 | 0%[38.3 µM]
Cc1ccc(-c2nc(NCC3CCCO3)sc2C)cc1 (stereo unspecified) | · | -15% | 28µM* | · | · | 4%
Cc1ccc(N(CC(=O)NC(C)(C)C)C(=O)CNC(=O)c2cccs2)cc1 | · | -4% | 0% | · | · | 3%
CC(C)CC(NC(=O)C1CCC(C)CC1)C(=O)Nc1cccnc1 (stereo unspecified) | -1% | -12%[46.1 µM] | -4% | -3% | 12 | 29%[38.3 µM]
Cc1c(C(=O)COC(C)(C)C)[nH]c2ccccc12 | 2% | 2%[46.1 µM] | 6.3µM* | 4.5µM* | 12 | 1%
